Compound activity as filed in PubChem BioAssay.
14-3-3 Bad PPI = disrupts binding of bovine 14-3-3 zeta to phospho-Bad peptide; inhibition, % at 21.7 µM; TR-FRET 14-3-3zeta/Dy647-pBad peptide displacement, 1 h; 0.71% of 220,000 active;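 active = inhibition above about 70%, limit read from the data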
Target sequence (P63103 whole entry, looked up): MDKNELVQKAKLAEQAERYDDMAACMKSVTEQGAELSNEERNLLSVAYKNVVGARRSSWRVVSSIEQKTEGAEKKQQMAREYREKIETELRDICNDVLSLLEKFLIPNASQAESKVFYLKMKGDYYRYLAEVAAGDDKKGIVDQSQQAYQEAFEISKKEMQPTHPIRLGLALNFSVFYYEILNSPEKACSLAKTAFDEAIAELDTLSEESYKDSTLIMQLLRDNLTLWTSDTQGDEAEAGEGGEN
NCF1 inh = p47phox (human) inhibition. P14598. p47phox/p22phox peptide binding, fluorescence polarization, 2 h. inhibition, % at 24.7 µM. 0.53% of 220,000 active. AID 1274
Bim-Mcl-1 = disrupts Bim peptide binding to human Mcl-1. Q07820. Bead-based flow cytometry, Bim peptide-Mcl-1 binding. inhibition, % at 10 µM. 0.1% of 190,000 active. AID 1009; in the data active = inhibition above about 40%
Target sequence (Q07820 whole entry, looked up): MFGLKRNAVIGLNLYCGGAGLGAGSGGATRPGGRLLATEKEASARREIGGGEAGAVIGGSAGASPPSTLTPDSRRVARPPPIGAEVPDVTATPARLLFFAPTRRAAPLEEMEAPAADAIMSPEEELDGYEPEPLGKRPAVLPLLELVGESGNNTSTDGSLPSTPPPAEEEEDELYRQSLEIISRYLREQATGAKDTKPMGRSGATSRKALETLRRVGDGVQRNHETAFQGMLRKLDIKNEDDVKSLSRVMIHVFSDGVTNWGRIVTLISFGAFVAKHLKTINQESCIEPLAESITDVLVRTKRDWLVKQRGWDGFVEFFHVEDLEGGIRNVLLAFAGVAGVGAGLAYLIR
Mcl1-Bid inh = Mcl-1/Bid interaction inhibition. inhibition, % at 21.7 µM. Q07820. TR-FRET Mcl-1/Bid-Dy647 peptide binding, 1536-well. AID 1021. 0.97% of 220,000 active;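 active = compounds that cut the binding signal by more than half at the single screening dose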;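 also: His-tagged Mcl-1 with europium anti-His antibody binding Bid BH3 peptide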
Mcl1 Noxa PPI = Mcl-1/Noxa interaction inhibition; Q07820; inhibition, % at 21.7 µM; TR-FRET Mcl-1/Noxa peptide binding, 2 h; 1.5% of 220,000 active;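 active = compounds that cut the protein-peptide binding signal by more than 50% relative to plate controls in a single-dose test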;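 also: His-tagged Mcl-1 with rhodamine Noxa BH3 peptide and terbium anti-His antibody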
eIF4E-4G inh = inhibitors of eIF4E and eIF4G interaction in translation initiation; TR-FRET eIF4E-eIF4GI(517-606) binding, 2 h; 0.37% of 220,000 active; P63073+Q04637; inhibition, % at 21.7 µM
Numbers stand for hits; . = inactive; / = no result shown; ! = a repeat was not active; [ ] = remark or other dose. Most compounds without a hit are left out; they make up all but 3.4% or so of the library.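 The calls were made as follows, unless noted: active = inhibition above about 30% (limit read from the data); inactive = the rest.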

SMILES	14-3-3 Bad PPI	NCF1 inh	Bim-Mcl-1	Mcl1-Bid inh	Mcl1 Noxa PPI	eIF4E-4G inh
CCCCc1ccc(NC(=O)N2CCNC(=O)C2CC(=O)Nc2ccsc2C(=O)OC)cc1 (stereo not given)	.	.	/	.	.	.
COc1ccc(CN2CCCC(CNC(=O)c3ccc(F)cc3)C2)c(C)c1C (stereo not given)	.	.	.	.	.	.
NC(CO)C(=O)NNCc1ccc(O)c(O)c1O (stereo not given)	.	.	.	.	101.4	.
COc1cc(/C=N/N(C)c2ccccc2)cc(Cl)c1O	.	.	.	.	67.1	.
COc1ccc(-c2nnc3n2-c2ccccc2SC3)cc1OC	78.1	.	.	.	.	.
Cc1ccc(C2C(C#N)=C3N=C(N)c4ccccc4N3C3=C2C(=O)CCC3)cc1 (stereo not given)	.	.	/	.	.	.
CCOC(=O)C1CCN(CC(=O)Nc2c(C(=O)OC)[nH]c3cccc(Cl)c23)CC1	.	.	.	99	.	.
CCOC(=O)c1c(NC(=O)c2ccncc2)sc(C)c1C	.	.	.	.	.	.
C=CCn1c(O)c(N=NC(=O)CNC(=O)/C=C/c2ccc(OC)cc2)c2ccccc21	.	.	/	96.5	.	.
CCCCN(C(=O)Cn1ncc(Cl)c(Cl)c1=O)c1c(N)n(CC(C)C)c(=O)[nH]c1=O	.	.	/	.	66	.
O=C(Nc1ccc(NC(=O)C2CC2)nc1)c1cccc(F)c1	.	.	.	.	.	.
Clc1nc(-c2cccnc2)nc2scc(-c3ccccc3)c12	.	.	.	.	.	.
COc1ccccc1NCCC(=O)OCC(=O)NCc1ccco1	.	.	.	.	64	.
Cc1ccc(CNc2ncc(-c3ccc4c(c3)OCO4)n2C)cc1	.	.	.	.	.	.
COc1ccc2c(c1)nc(NCCCO)n2Cc1ccccc1	.	.	/	.	.	.
O=C(/C=C/N1CCOCC1)c1coc2ccccc12	.	.	.	71	.	.
O=C(NCCCN1CCOCC1)C(=O)NCc1ccccc1Cl	.	.	.	.	.	.
O=C1OC(C(=O)NCc2ccccc2)Cc2ccccc21 (stereo not given)	74	.	.	.	.	.
CCCN1CCC(=O)N([C@H](CSc2ccc(OC)cc2)c2ccccc2)CC1	.	.	/	.	.	.
COc1ccc(Cl)cc1-c1nc(SCC(N)=O)n[nH]1	.	.	/	.	.	.
CCc1ccc(-c2nc(SCC(=O)N3CCOCC3)n[nH]2)cc1	.	.	.	.	.	.
COc1cc(/C=C(\C#N)c2nc3ccccc3[nH]2)cc(OC)c1O	.	.	.	.	72	30
CC(C)CNc1cc(N2CCCC2)ccc1[N+](=O)[O-]	.	59.2	.	.	.	.
CC(=O)n1cc(Nc2ccc([N+](=O)[O-])cc2)c2ccccc21	.	.	.	.	65	.
O=C(Nc1ccc(-n2cccc2)cc1)C1CC1	.	.	.	.	.	.
SMILES	14-3-3 Bad PPI	NCF1 inh	Bim-Mcl-1	Mcl1-Bid inh	Mcl1 Noxa PPI	eIF4E-4G inh
Cc1nc2ccc(C(=O)O)cc2c2c1CC(C)S2 (stereo not given)	.	.	.	.	51	.
Oc1ccc(C=NCC2COc3ccccc3O2)cc1 (stereo not given)	.	.	80	.	.	.
O=C(CNC(=O)C1CCCCC1)Nc1ccccc1Cl	.	53	.	.	.	.
Cc1[nH][nH]c(=O)c1C(c1ccc(-c2cccc(C(=O)O)c2)o1)c1c(C)[nH][nH]c1=O	.	.	.	.	.	.
CCOc1ccccc1NC(=S)N1CCN(c2nc(-c3ccc(F)cc3)cs2)CC1	.	.	.	.	.	.
Cc1cc2nccc(-c3cccnc3)n2n1	.	.	.	.	.	.
O=C(c1ccc(F)cc1)N1CCN(C(=O)c2cccnc2)CC1	.	.	.	.	.	.
O=C(CSc1ccc2nnc(-c3ccc(F)cc3)n2n1)NCc1ccco1	.	.	.	.	62	.
COc1cc(/C=N/NC(=O)c2cc(-c3ccc4c(c3)OCO4)n[nH]2)ccc1O	.	.	.	.	55	.
CCOC(=O)c1sc(NC(=O)CSc2nc3c(cc2C#N)CCCCCC3)c(C#N)c1C	.	.	.	.	/	.
O=C(Cc1ccccc1)Nc1scc(-c2ccccc2)c1C(=O)N1CCOCC1	.	.	.	86	.	.
COc1ccc(S(=O)(=O)NNC(=O)c2ccc(-n3c(C)ccc3C)cc2)cc1	.	.	/	.	.	.
COc1ccc(-c2csc3nc(-c4cccnc4)nc(Cl)c23)cc1OC	.	.	.	.	58	.
Fc1ccccc1-c1nc2ccccc2[nH]1	.	.	.	.	.	.
COc1ccc(Nc2nc(NCc3ccco3)nc(N/N=C/c3ccccc3)n2)cc1	81	.	.	.	.	.
Cc1cc(-c2n[nH]c(=S)n2/N=C/c2ccc(Cl)c([N+](=O)[O-])c2)n[nH]1	.	.	.	.	.	.
CCN(C(=O)COC(=O)c1c(C)c(-c2ccccc2)nc2ccccc12)C1CCS(=O)(=O)C1 (stereo not given)	.	.	/	.	.	.
O=[N+]([O-])c1ccccc1-c1ccc(/C=N/n2cnnc2)o1	.	.	.	.	.	.
CCc1ccccc1NC(=O)Cn1nc(C(F)(F)F)c2c1CCC2	.	.	.	.	.	.
Nc1ccc(N(c2ccccc2)c2ccc(N)cc2)cc1	.	.	.	.	.	41[fluorescence artefact?]
O=C(c1ccco1)N(c1ccccn1)c1ccccn1	.	.	.	.	.	.
CC(C)(C)C(=O)Nc1ccc(N2CCCC2)cc1	.	.	.	.	56	.
Cc1cc(Br)ccc1SCC(=O)OCC(=O)NCc1ccco1	.	.	/	.	55	.
Cc1ccccc1OCC(=O)NCCC1=CCCCC1	82	.	.	.	.	.
COC(=O)NNC(=O)C(C)Oc1ccc(Cl)cc1Cl (stereo not given)	.	.	.	.	.	.
C#CCOCCOCCOCCNc1nc(N2CCN(C(=O)[C@H](Cc3ccc(O)cc3)n3cc([C@@H](N)CC(C)C)nn3)CC2)nc(N2CCN(C(=O)[C@H](Cc3cc4ccccc4[nH]3)n3cc([C@@H](N)CC(C)C)nn3)CC2)n1	.	/	.	.	.	.
CCN(CCCNC(=O)c1ccc(N2CCCC2=O)cc1)c1cccc(C)c1	80	.	.	.	.	.
CCOC(=O)C1=C(Cc2ccc(OC)cc2)C(=O)c2ccccc2C1=O	.	92.7	.	.	.	.
Oc1[nH]c2ccccc2c1C=Nc1ccc2c(c1)OCO2	.	.	.	.	.	.
Cc1cc(C)c(Nc2ncnc(N)n2)c(C)c1	.	.	/	.	.	.
